# Changes are numbered by the printed parent chain.
# Experiments:
# Test in all cases: HT-SELEX; high values mean tight binding
# Settings in all cases: protein: recombinant; vector His6-GST; dsDNA, one strand shown
# SALL4 ZFC4 WT (HT-SELEX) = target: T1, SALL4 ZFC4 WT (HT-SELEX) (Mus musculus, UniProt Q8BX22 870-940)
# T1 sequence: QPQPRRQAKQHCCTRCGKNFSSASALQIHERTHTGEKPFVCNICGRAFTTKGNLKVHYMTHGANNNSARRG
# Outline: (§1)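 Up to 6 cycles of selection were run in triplicate. In each, purified recombinant mouse SALL4 zinc finger cluster 4 (residues 870–940, 1 µg) was incubated with library DNA (1.5 µg first cycle, 200 ng later) in 100 µl of 10 mM Tris–HCl pH 7.5, 50 mM NaCl, poly(dI-dC), DTT for 10 min at room temperature, then complexes were captured on Ni2+ beads, washed and PCR-amplified; final pools were MiSeq-sequenced and scanned for 6-mers. Binding signal is each canonical k-mer's read fraction as fold change versus the initial random library.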
# [1] = target: T2, SALL4 ZFC4 R900W (HT-SELEX) (Mus musculus, UniProt Q8BX22 870-940, R900W)
# T2 sequence: T1 sequence with R31W
# Outline: as §1
# [2] = target: T3, SALL4 ZFC4 G921D (HT-SELEX) (Mus musculus, UniProt Q8BX22 870-940, G921D)
# T3 sequence: T1 sequence with G52D
# Outline: as §1
Sequence,binding signal (SALL4 ZFC4 WT (HT-SELEX)),binding signal [1],binding signal [2]
ACTTGA,1.33 ± 0.0337 fold-change vs cycle 0,1.5 ± 0.0479 fold-change vs cycle 0,1.41 ± 0.0888 fold-change vs cycle 0
AGCTTA,1.21 ± 0.0616 fold-change vs cycle 0,1.28 ± 0.0778 fold-change vs cycle 0,1.27 ± 0.0883 fold-change vs cycle 0
CGTCAG,0.341 ± 0.0358 fold-change vs cycle 0,0.427 ± 0.0193 fold-change vs cycle 0,0.535 ± 0.0656 fold-change vs cycle 0
TGTCAA,1.12 ± 0.0378 fold-change vs cycle 0,1.266 ± 0.01 fold-change vs cycle 0,1.26 ± 0.0283 fold-change vs cycle 0
ATTCGC,0.463 ± 0.033 fold-change vs cycle 0,0.495 ± 0.0145 fold-change vs cycle 0,0.637 ± 0.0822 fold-change vs cycle 0
AATCGT,1.18 ± 0.0336 fold-change vs cycle 0,1.21 ± 0.0227 fold-change vs cycle 0,1.23 ± 0.0244 fold-change vs cycle 0
AATGTC,1.08 ± 0.0855 fold-change vs cycle 0,1.21 ± 0.0715 fold-change vs cycle 0,1.22 ± 0.0672 fold-change vs cycle 0
CATAAC,1.83 ± 0.124 fold-change vs cycle 0,1.43 ± 0.0541 fold-change vs cycle 0,1.37 ± 0.0667 fold-change vs cycle 0
TATTCA,2.4 ± 0.138 fold-change vs cycle 0,2.03 ± 0.0979 fold-change vs cycle 0,1.83 ± 0.191 fold-change vs cycle 0
AGAGTG,0.822 ± 0.0341 fold-change vs cycle 0,0.925 ± 0.0332 fold-change vs cycle 0,0.97 ± 0.0268 fold-change vs cycle 0
AGGACA,0.769 ± 0.0198 fold-change vs cycle 0,0.906 ± 0.0391 fold-change vs cycle 0,0.947 ± 0.0205 fold-change vs cycle 0
AATATT,5.49 ± 0.414 fold-change vs cycle 0,2.54 ± 0.119 fold-change vs cycle 0,2.19 ± 0.255 fold-change vs cycle 0
CGCAAA,0.335 ± 0.00942 fold-change vs cycle 0,0.376 ± 0.0263 fold-change vs cycle 0,0.498 ± 0.0731 fold-change vs cycle 0
AGAGGG,0.489 ± 0.0115 fold-change vs cycle 0,0.556 ± 0.0501 fold-change vs cycle 0,0.655 ± 0.0298 fold-change vs cycle 0
AGCAAA,0.996 ± 0.0354 fold-change vs cycle 0,1.04 ± 0.0692 fold-change vs cycle 0,1.07 ± 0.0335 fold-change vs cycle 0
GCTCAC,0.361 ± 0.0205 fold-change vs cycle 0,0.415 ± 0.0136 fold-change vs cycle 0,0.554 ± 0.021 fold-change vs cycle 0
CAATTA,1.91 ± 0.128 fold-change vs cycle 0,1.83 ± 0.147 fold-change vs cycle 0,1.71 ± 0.164 fold-change vs cycle 0
AAAATA,3.77 ± 0.346 fold-change vs cycle 0,2.25 ± 0.159 fold-change vs cycle 0,1.96 ± 0.218 fold-change vs cycle 0
AAAAAA,2.68 ± 0.235 fold-change vs cycle 0,1.98 ± 0.146 fold-change vs cycle 0,1.76 ± 0.185 fold-change vs cycle 0
ATCACG,0.751 ± 0.0409 fold-change vs cycle 0,0.856 ± 0.012 fold-change vs cycle 0,0.923 ± 0.0125 fold-change vs cycle 0

Sequence,binding signal (SALL4 ZFC4 WT (HT-SELEX)),binding signal [1],binding signal [2]
ACGCAT,0.526 ± 0.0513 fold-change vs cycle 0,0.556 ± 0.0269 fold-change vs cycle 0,0.714 ± 0.0322 fold-change vs cycle 0
GGTACA,0.743 ± 0.0263 fold-change vs cycle 0,0.823 ± 0.0156 fold-change vs cycle 0,0.894 ± 0.0191 fold-change vs cycle 0
ACTCCT,1.01 ± 0.0205 fold-change vs cycle 0,1.15 ± 0.052 fold-change vs cycle 0,1.144 ± 0.00693 fold-change vs cycle 0
ACCTAA,1.36 ± 0.0814 fold-change vs cycle 0,1.46 ± 0.0702 fold-change vs cycle 0,1.37 ± 0.0509 fold-change vs cycle 0
ATGTCC,0.723 ± 0.0385 fold-change vs cycle 0,0.831 ± 0.0392 fold-change vs cycle 0,0.904 ± 0.0203 fold-change vs cycle 0
ATACCC,0.85 ± 0.0409 fold-change vs cycle 0,0.935 ± 0.04 fold-change vs cycle 0,0.962 ± 0.0418 fold-change vs cycle 0
GACTAA,1.21 ± 0.0577 fold-change vs cycle 0,1.39 ± 0.093 fold-change vs cycle 0,1.3 ± 0.0798 fold-change vs cycle 0
ACCACG,0.351 ± 0.0168 fold-change vs cycle 0,0.428 ± 0.0163 fold-change vs cycle 0,0.523 ± 0.0453 fold-change vs cycle 0
TGATCA,1.35 ± 0.0953 fold-change vs cycle 0,1.5 ± 0.0834 fold-change vs cycle 0,1.47 ± 0.128 fold-change vs cycle 0
GATGGA,0.878 ± 0.0295 fold-change vs cycle 0,0.978 ± 0.0402 fold-change vs cycle 0,0.97 ± 0.0258 fold-change vs cycle 0
GTCCCA,0.392 ± 0.0166 fold-change vs cycle 0,0.464 ± 0.0186 fold-change vs cycle 0,0.563 ± 0.0717 fold-change vs cycle 0
AAAGAC,1.11 ± 0.0498 fold-change vs cycle 0,1.29 ± 0.0526 fold-change vs cycle 0,1.26 ± 0.0352 fold-change vs cycle 0
CTACCA,0.775 ± 0.0319 fold-change vs cycle 0,0.894 ± 0.00977 fold-change vs cycle 0,0.96 ± 0.00989 fold-change vs cycle 0
AGCTGG,0.346 ± 0.0084 fold-change vs cycle 0,0.411 ± 0.0182 fold-change vs cycle 0,0.522 ± 0.0592 fold-change vs cycle 0
TACTAA,2.076 ± 0.0175 fold-change vs cycle 0,2.12 ± 0.0758 fold-change vs cycle 0,1.87 ± 0.135 fold-change vs cycle 0
GAAATC,1.25 ± 0.0302 fold-change vs cycle 0,1.28 ± 0.0173 fold-change vs cycle 0,1.27 ± 0.0773 fold-change vs cycle 0
GAAAAA,1.86 ± 0.136 fold-change vs cycle 0,1.6 ± 0.0749 fold-change vs cycle 0,1.47 ± 0.105 fold-change vs cycle 0
AGTTAG,1.428 ± 0.0117 fold-change vs cycle 0,1.56 ± 0.0647 fold-change vs cycle 0,1.46 ± 0.0871 fold-change vs cycle 0
CTCAGC,0.369 ± 0.0266 fold-change vs cycle 0,0.414 ± 0.0118 fold-change vs cycle 0,0.525 ± 0.071 fold-change vs cycle 0
ATCCAC,0.828 ± 0.0223 fold-change vs cycle 0,0.953 ± 0.0135 fold-change vs cycle 0,0.986 ± 0.0515 fold-change vs cycle 0

Sequence,binding signal (SALL4 ZFC4 WT (HT-SELEX)),binding signal [1],binding signal [2]
AACGAT,1.21 ± 0.0566 fold-change vs cycle 0,1.27 ± 0.0691 fold-change vs cycle 0,1.23 ± 0.0814 fold-change vs cycle 0
ACGACC,0.308 ± 0.026 fold-change vs cycle 0,0.378 ± 0.0333 fold-change vs cycle 0,0.508 ± 0.0872 fold-change vs cycle 0
AAAGTA,1.92 ± 0.0856 fold-change vs cycle 0,1.98 ± 0.162 fold-change vs cycle 0,1.73 ± 0.169 fold-change vs cycle 0
CTATAG,1.37 ± 0.136 fold-change vs cycle 0,1.45 ± 0.0344 fold-change vs cycle 0,1.35 ± 0.128 fold-change vs cycle 0
ACACAC,0.701 ± 0.0589 fold-change vs cycle 0,0.815 ± 0.0148 fold-change vs cycle 0,0.903 ± 0.0448 fold-change vs cycle 0
ACCAGA,0.795 ± 0.0237 fold-change vs cycle 0,0.921 ± 0.0435 fold-change vs cycle 0,0.947 ± 0.0126 fold-change vs cycle 0
ATAAAG,2.23 ± 0.104 fold-change vs cycle 0,2.12 ± 0.11 fold-change vs cycle 0,1.79 ± 0.17 fold-change vs cycle 0
AAAAGG,1.08 ± 0.0719 fold-change vs cycle 0,1.25 ± 0.064 fold-change vs cycle 0,1.18 ± 0.0579 fold-change vs cycle 0
GTTTTA,1.65 ± 0.0877 fold-change vs cycle 0,1.66 ± 0.0685 fold-change vs cycle 0,1.54 ± 0.113 fold-change vs cycle 0
AACCGT,0.674 ± 0.0289 fold-change vs cycle 0,0.776 ± 0.0238 fold-change vs cycle 0,0.826 ± 0.0315 fold-change vs cycle 0
ATTTTC,1.99 ± 0.115 fold-change vs cycle 0,1.68 ± 0.0202 fold-change vs cycle 0,1.56 ± 0.0749 fold-change vs cycle 0
GTGGTA,0.757 ± 0.0708 fold-change vs cycle 0,0.849 ± 0.0366 fold-change vs cycle 0,0.874 ± 0.0298 fold-change vs cycle 0
TAACAA,2.11 ± 0.116 fold-change vs cycle 0,2.02 ± 0.138 fold-change vs cycle 0,1.81 ± 0.153 fold-change vs cycle 0
GTAGCA,0.6472 ± 0.00166 fold-change vs cycle 0,0.74 ± 0.0284 fold-change vs cycle 0,0.817 ± 0.0421 fold-change vs cycle 0
AAGCGA,0.546 ± 0.0399 fold-change vs cycle 0,0.616 ± 0.0449 fold-change vs cycle 0,0.734 ± 0.0783 fold-change vs cycle 0
CATAAA,2.36 ± 0.2 fold-change vs cycle 0,1.79 ± 0.0666 fold-change vs cycle 0,1.6 ± 0.121 fold-change vs cycle 0
AACCAT,1.38 ± 0.0512 fold-change vs cycle 0,1.42 ± 0.0463 fold-change vs cycle 0,1.41 ± 0.0967 fold-change vs cycle 0
CCCCTA,0.489 ± 0.0364 fold-change vs cycle 0,0.584 ± 0.015 fold-change vs cycle 0,0.638 ± 0.0291 fold-change vs cycle 0
CATAGG,0.854 ± 0.0242 fold-change vs cycle 0,0.918 ± 0.0253 fold-change vs cycle 0,0.978 ± 0.022 fold-change vs cycle 0
CAGTAG,0.806 ± 0.0679 fold-change vs cycle 0,0.908 ± 0.0926 fold-change vs cycle 0,0.954 ± 0.0684 fold-change vs cycle 0

# Reference: PMC9838217, “Structure of SALL4 zinc finger domain reveals link between AT-rich DNA binding and Okihiro syndrome”
